Assay results from PubChem BioAssay AID1159580 (chemical genetic matrix, 2015).
Hit rate of the full screen: of about 5,500 compounds, about 2,000 (36%) were called active. Roughly 18% stayed inconclusive and do not appear here. Rule as the data show it: active = normalized growth mostly below about 0.91 (no sharp cut-off); inconclusive = no clear call, values can overlap the other calls; inactive = mostly above about 0.92. The list shows a part of the results.

Experiment: chemical genetic growth profiling, strain panel (AID 1159580);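 also: tested at 20 µM; growth read once vehicle control cultures reached saturation at 30 °C; 1 = growth at the plate median or of vehicle wells; lower values mean less growth of the strain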
Details: S. cerevisiae deletion strains, growth OD

Measured: normalized growth

CC(=O)Nc1cccc(O)c1
inactive: locus YAL013W, strain DEP1, active compounds read low 1 | locus YAL021C, strain ccr4, active compounds read low 1.01 | locus YAL026C, strain drs2, active compounds read low 1.03 | locus YAL030W, strain snc1, active compounds read low 1.01 | locus YBL061C, strain skt5, active compounds read low 1.01 | locus YBR009C, strain hhf1, active compounds read low 0.984 | locus YBR021W, strain FUR4, active compounds read low 1.01 | locus YBR023C, strain chs3, active compounds read low 1.03 | locus YBR171W, strain sec66, active compounds read low 1.02 | locus YBR229C, strain ROT2, active compounds read low 1.01 | locus YBR231C, strain swc5, active compounds read low 1 | locus YBR279W, strain paf1, active compounds read low 1.02 | locus YCL011C, strain gbp2, active compounds read low 1.04 | locus YCL016C, strain dcc1, active compounds read low 1.05 | locus YCL029C, strain bik1, active compounds read low 0.993 | locus YCL061C, strain MRC1, active compounds read low 1.01 | locus YCL069W, strain vba3, active compounds read low 1.01 | locus YCR088W, strain abp1, active compounds read low 1.02 | locus YDL005C, strain med2, active compounds read low 1.02 | locus YDL035C, strain GPR1, active compounds read low 0.992 | locus YDL040C, strain nat1, active compounds read low 0.999 | locus YDL074C, strain BRE1, active compounds read low 1.02 | locus YDL101C, strain DUN1, active compounds read low 1.02 | locus YDL134C, strain PPH21, active compounds read low 0.983 | locus YDL185W, strain tfp1, active compounds read low 0.993 | locus YDL192W, strain arf1, active compounds read low 1.01 | locus YDR001C, strain nth1, active compounds read low 1.01 | locus YDR069C, strain doa4, active compounds read low 1.03 | locus YDR101C, strain arx1, active compounds read low 0.989 | locus YDR137W, strain rgp1, active compounds read low 1.03 | locus YDR150W, strain NUM1, active compounds read low 0.998 | locus YDR159W, strain sac3, active compounds read low 0.954 | locus YDR162C, strain NBP2, active compounds read low 0.999 | locus YDR195W, strain ref2 0.986 | locus YDR297W, strain sur2, active compounds read low 0.998 | locus YDR318W, strain mcm21, active compounds read low 1.01 | locus YDR334W, strain swr1, active compounds read low 1.02 | locus YDR335W, strain msn5, active compounds read low 1.01 | locus YDR388W, active compounds read low 0.998 | locus YDR392W, strain spt3, active compounds read low 0.99 | locus YDR502C, strain sam2, active compounds read low 0.986 | locus YEL003W, strain gim4, active compounds read low 1 | locus YEL037C, strain rad23, active compounds read low 1 | locus YEL061C, strain CIN8 (second series), active compounds read low 1 | locus YEL061C, strain CIN8, active compounds read low 1.01 | locus YER015W, strain faa2, active compounds read low 1.02 | locus YER016W, strain bim1, active compounds read low 1.03 | locus YER110C, active compounds read low 1 | locus YER111C, strain swi4, active compounds read low 1.01 | locus YER155C, strain BEM2 (second series), active compounds read low 0.999 | locus YER155C, strain BEM2, active compounds read low 1.01 | locus YER167W, strain BCK2, active compounds read low 1 | locus YFR010W, strain ubp6, active compounds read low 0.994 | locus YGL078C, strain dbp3, active compounds read low 0.994 | locus YGL086W, strain mad1, active compounds read low 0.99 | locus YGL167C, strain pmr1, active compounds read low 1.01 | locus YGL173C, strain kem1, active compounds read low 0.987 | locus YGL227W, strain vid30, active compounds read low 1.02 | locus YGL240W, strain doc1, active compounds read low 0.977 | locus YGL248W, strain PDE1, active compounds read low 1.02 | locus YGL253W, strain hxk2, active compounds read low 1.04 | locus YGR078C, strain PAC10, active compounds read low 1.01 | locus YGR135W, strain pre9, active compounds read low 1.02 | locus YGR252W, strain gcn5, active compounds read low 1 | locus YHR013C, strain ard1, active compounds read low 1.04 | locus YHR027C, strain rpn1, active compounds read low 1.01 | locus YHR030C, strain SLT2, active compounds read low 1 | locus YHR079C, strain IRE1 (second series), active compounds read low 0.997 | locus YHR094C, strain hxt1, active compounds read low 0.997 | locus YHR129C, strain ARP1, active compounds read low 1.01 | locus YHR142W, strain chs7, active compounds read low 1.04 | locus YHR200W, strain rpn10, active compounds read low 0.996 | locus YIL066C, strain RNR3, active compounds read low 1 | locus YIL073C, strain SPO22, active compounds read low 1.02 | locus YIL125W, strain kgd1, active compounds read low 0.994 | locus YIR030C, strain dcg1, active compounds read low 0.991 | locus YJL092W, strain hpr5, active compounds read low 1.01 | locus YJL095W, strain BCK1 (second series), active compounds read low 1.03 | locus YJL095W, strain BCK1, active compounds read low 1.03 | locus YJL115W, strain asf1, active compounds read low 1.02 | locus YJL129C, strain trk1, active compounds read low 1.04 | locus YJL134W, strain LCB3, active compounds read low 1.02 | locus YJL154C, strain vps35, active compounds read low 1.01 | locus YJL164C, strain tpk1, active compounds read low 1.03 | locus YJL166W, strain qcr8, active compounds read low 0.982 | locus YJL168C, strain set2, active compounds read low 1.02 | locus YJL187C, strain SWE1 (second series), active compounds read low 1.02
